Test results: PubChem BioAssay

target: Concanavalin-A (Canavalia ensiformis) (UniProt P02866); assay: compounds binding concanavalin A lectin – biochemical, small-molecule microarray, Alexa647 label, 635 nm, artefact control for SMM control protein annotation, primary screen (AID 1127); conditions: ConA-A647 binding fluorescence, higher = more signal;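 also: z combines 667 nm emission intensity with signal-to-noise across three replicate slides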
Sequence (P02866 whole entry, looked up): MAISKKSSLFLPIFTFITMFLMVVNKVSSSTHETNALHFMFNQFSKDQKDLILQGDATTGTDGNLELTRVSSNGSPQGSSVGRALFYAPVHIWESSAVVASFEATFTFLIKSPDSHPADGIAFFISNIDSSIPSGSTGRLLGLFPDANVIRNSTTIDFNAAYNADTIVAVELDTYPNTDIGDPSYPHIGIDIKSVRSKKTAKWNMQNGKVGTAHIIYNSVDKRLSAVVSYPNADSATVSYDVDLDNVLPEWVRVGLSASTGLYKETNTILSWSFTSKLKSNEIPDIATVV

| Compound | composite z-score |
| --- | --- |
| CC(C)[Si]1(C(C)C)OCc2cc(C3CC3)nc(-c3ccc(Oc4ccccc4)cc3)c21 | -0.725 |
| O=C1NC(=O)C2C1C=CC(C(O)c1ccco1)N2Nc1ccc(Cl)cc1Cl (stereo not given) | 0.321 |
| Cc1ccc(N2C(=O)c3ccccc3[C@@H](C(=O)NCCCN(C)C)[C@@H]2c2ccc(CO)cc2)nc1 | 0.375 |
| CCCCCCc1nc(Cc2cc(OC)c(OC)c(OC)c2)cc2c1[Si](C(C)C)(C(C)C)OC2 | 0.524 |
| CCOC(=O)C1=C[C@@H](C(C)(C)C)N(S(=O)(=O)c2ccc(C)cc2)[C@H]1c1cccc2ccccc12 | 1.05 |
| COc1cc2c(cc1O)C(c1cccs1)N(Cc1cc3c(cc1Br)OCO3)CC2 (stereo not given) | 1.12 |
| C=CCNC(=O)[C@@H]1[C@H]2C(=O)O[C@H](c3ccccc3)[C@H](c3ccccc3)N2[C@H](c2ccccc2OCCO)[C@@]12C(=O)Nc1ccc(C#CCC(C(=O)OC)C(=O)OC)cc12 | 0.727 |
| C=CCN1C(=O)[C@]2(CCS(=O)(=O)c3ccccc3)N=C(c3ccc(OCCCO)cc3)O[C@@H]2c2ccccc21 | 1.17 |
| CC(c1ccccc1)C(O)C1C=CC2C(=O)N(C)C(=O)C2N1Nc1ccccc1 (stereo not given) | 1.21 |
| N#Cc1ccc(NN2C(C(O)c3ccc(Br)cc3)C=CC3C(=O)N(c4ccccc4)C(=O)C32)cc1 (stereo not given) | 1.07 |
| COc1ccc([Si](C)(C)[C@@H]2[C@@H](CCO)O[C@]3(C(=O)N(Cc4cccc(NC(=O)[C@H](C)O)c4)c4ccccc43)[C@H]2C)cc1 | 1.01 |
| CCCCC(CC)C(O)C1C=CC2C(=O)N(C)C(=O)C2N1Nc1ccccc1 (stereo not given) | 0.586 |
| COCCOC(=O)N1C(=O)[C@@]2(c3cc(C#CCCO)ccc31)[C@H](c1ccc(OCCO)cc1)N1[C@H](c3ccccc3)[C@H](c3ccccc3)OC(=O)[C@H]1[C@@H]2C(=O)Nc1nc2ccccc2s1 | 1.13 |
| [N-]=[N+]=NCc1ccccc1[C@@H]1OC(c2ccc(OCCCO)cc2)=N[C@]1(CCS(=O)(=O)c1ccccc1)C(=O)O | 0.448 |
| O=C1C[C@]2(c3ccc([N+](=O)[O-])cc3)C(=O)N(C3CC3)c3cc(CO)ccc3[C@H]2N1CC12CC3CC(CC(C3)C1)C2 | 0.176 |
| CCCC[C@@H]1C[C@H]1[C@@H](NC(=O)c1cccs1)c1ccccc1C(F)(F)F | 1.08 |
| O=C(Cc1ccccc1)[C@H]1C2C=CCCC(c3ccccc3)=C2CN1Cc1ccccc1 (stereo not given in full) | -0.22 |
| COC(=O)[C@]1(CCS(=O)(=O)c2ccccc2)N=C(c2ccc(OCCCO)cc2)O[C@@H]1c1ccccc1N=[N+]=[N-] | 1.19 |
| COCCOC(=O)N1C(=O)[C@@]2(c3cc(C#CC4=CCCCC4)ccc31)[C@H](c1ccccc1OCCO)N1[C@H](c3ccccc3)[C@H](c3ccccc3)OC(=O)[C@H]1[C@@H]2C(=O)N1CCN(c2ncccn2)CC1 | 1.06 |
| CN(C)C(=O)[C@@]1(Cc2ccccc2)N=C(c2ccc(OCCCO)cc2)O[C@H]1c1ccccc1 | 0.931 |
| COc1ccc(C#Cc2ccc3c(c2)[C@]2(C(=O)N3)[C@H](C(=O)O)[C@H]3C(=O)O[C@H](c4ccccc4)[C@H](c4ccccc4)N3[C@@H]2c2ccc(O)cc2)cc1 | -0.425 |
| CCCCC[C@H]1OC[C@@]23C=C(Br)[C@@H](CC12)[C@@]1(CO1)C3=O (stereo not given in full) | -0.308 |
| CC1CC/C=C\[C@H]2OC34C=CCN(c5ccc(Cl)cc5)C(=O)[C@H]3N(C(C)CO)C(=O)[C@]4(C)C2C(=O)O1 (stereo not given in full) | -0.863 |
| COc1cc2c(cc1O)C(C1CC1)N(Cc1cccc(OC(F)(F)F)c1)CC2 (stereo not given) | -0.744 |
| COc1cc(C(O)C2C=CC3C(=O)N(C)C(=O)C3N2Nc2ccccc2)cc(OC)c1OC (stereo not given) | 1.01 |
| [N-]=[N+]=NCc1ccccc1[C@H]1OC(c2ccc(OCCCO)cc2)=N[C@@]1(Cc1ccccc1N=[N+]=[N-])C(=O)NCC(O)CO (stereo not given in full) | 1.09 |
| COC(=O)[C@@]1(Cc2ccc(OC)cc2)[C@H]2c3cc(C(=O)N(C)C)n(Cc4ccc(OC(F)(F)F)cc4)c3C[C@H]2CN1C(=O)c1ccccc1 | -0.467 |
| C=C(/C(=C/C[C@H](OC(C)=O)c1ccc(CO)o1)c1cnc2ccccc2c1)C(C)C | 1.14 |
| Cc1ccc(S[C@]2(C(=O)NCc3ccccc3)CC(=O)N(C3CCCCC3)[C@@H]2c2ccc(CO)cc2I)cc1 | 1.14 |
| COc1ccc([Si](C)(C)[C@@H]2[C@@H](CC(=O)N3Cc4ccccc4C[C@H]3CO)O[C@]3(C(=O)N(Cc4ccc(N5C(=O)c6cccc7cccc5c67)cc4)c4ccccc43)[C@H]2C)cc1 | 0.988 |
